According to PubChem BioAssay (EPA / NIEHS):
Results filed as inconclusive are left out. The source holds several records for some structures; these can differ, active in one and inactive in another. The source made the active and inactive calls. The calls were made as follows: active = hit-call score of the fitted dose curve at least 0.9, where 1 is the maximum; inconclusive = response in the unintended direction; inactive = score below 0.9.

Tests used:
[1] = LTEA_HepaRG_LDH_cytotoxicity: Cytotoxicity Assessment in the Life Technologies and Expression Analysis (LTEA) Assay (AID 2283563);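 as to AC50: LDH activity released into spent culture medium as a marker of cell death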
How it was run: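 Differentiated human HepaRG cells, plated 48 h beforehand, were switched to serum-free induction medium and exposed for 48 h to eight half-log concentrations (top 100 uM) in 0.5% DMSO. LDH was measured in spent medium; activity was fitted relative to DMSO vehicle.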

[2] = ATG_XTT_Cytotoxicity: Cytotoxicity Assessment in the Attagene TRANS-FACTORIAL HepG2 Assay (AID 2283584)
How it was run: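 HepG2 human liver cells, transiently transfected with multiple GAL4-UAS reporter units, were dosed and read at 24 h by XTT as cell number. Loss of signal was fitted relative to DMSO negative control baseline.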

[3] = TOX21_p53_BLA_p2_viability: Viability Assessment in the Tox21 HCT-116 p53 Agonism Beta-lactamase Assay, Phase 2 (AID 2283591);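 also: compound exposure lasted 16 h at 37 °C; actives lower the ATP signal meaning cytotoxicity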
How it was run: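 HCT116 p53-bla cells, 4000/well, dosed after 5 h plating (217-fold dilution of DMSO stocks) and incubated 16 h at 37C. Viability taken as cellular ATP by CellTiter-Glo luminescence after 30 min RT; signal loss marks cytotoxicity.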

[4] = molecular target: Cellular tumor antigen p53 (Homo sapiens) (UniProt P04637); test: TOX21_p53_BLA_p2_ratio: Tox21 HCT-116 p53 Agonism Beta-lactamase Assay, Ratio, Phase 2 (AID 2283592)
Cellular tumor antigen p53 (Homo sapiens), sequence (P04637 whole entry, looked up): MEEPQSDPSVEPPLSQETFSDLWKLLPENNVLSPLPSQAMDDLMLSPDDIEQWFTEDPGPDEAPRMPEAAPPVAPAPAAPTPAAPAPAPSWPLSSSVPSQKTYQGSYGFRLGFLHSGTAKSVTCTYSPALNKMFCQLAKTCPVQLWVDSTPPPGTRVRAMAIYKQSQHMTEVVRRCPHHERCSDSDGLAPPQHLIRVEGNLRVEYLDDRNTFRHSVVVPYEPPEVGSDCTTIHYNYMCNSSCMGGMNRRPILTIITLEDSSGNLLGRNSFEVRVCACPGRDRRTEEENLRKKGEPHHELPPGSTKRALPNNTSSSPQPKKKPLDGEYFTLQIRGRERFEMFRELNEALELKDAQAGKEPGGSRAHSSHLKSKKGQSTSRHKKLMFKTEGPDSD
How it was run: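 HCT116 cells carrying a p53-responsive beta-lactamase reporter were plated, incubated 5 h at 37C, then dosed with compounds in DMSO (217-fold dilution) for 16 h. CCF4-AM substrate was added for 2 h at room temperature; the 460/530 nm emission ratio gave gain-of-signal activity relative to DMSO.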

[5] = TOX21_p53_BLA_p3_viability: Viability Assessment in the Tox21 HCT-116 p53 Agonism Beta-lactamase Assay, Phase 3 (AID 2283593);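 also: cells exposed to compound for 16 h before reading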
How it was run: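 HCT116 cells, 4000/well, dosed 5 h after plating by pin transfer (217-fold dilution from DMSO stock) and incubated 16 h at 37C, 5% CO2. Viability read as ATP luminescence with CellTiter-Glo after 30 min at room temperature.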

[6] = molecular target: Cellular tumor antigen p53 (Homo sapiens) (UniProt P04637); test: TOX21_p53_BLA_p3_ratio: Tox21 HCT-116 p53 Agonism Beta-lactamase Assay, Ratio, Phase 3 (AID 2283596)
How it was run: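 HCT116 p53-bla cells (4000/well) given compound in DMSO (217-fold dilution) after 5 h, incubated 16 h at 37C. CCF4-AM substrate 2 h at room temperature; 460/530 nm emission ratio, gain fitted against DMSO.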

[7] = TOX21_p53_BLA_p4_viability: Viability Assessment in the Tox21 HCT-116 p53 Agonism Beta-lactamase Assay, Phase 4 (AID 2283597);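 also: hits lower the luminescence signal meaning cytotoxicity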
How it was run: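 HCT116 p53-bla cells (4000/well) rested 5 h at 37C, then received compounds in DMSO (217-fold dilution) for 16 h at 37C, 5% CO2. CellTiter-Glo was added after the CCF4-AM read, and luminescence was read after 30 min at room temperature.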

[8] = molecular target: Cellular tumor antigen p53 (Homo sapiens) (UniProt P04637); test: TOX21_p53_BLA_p5_ratio: Tox21 HCT-116 p53 Agonism Beta-lactamase Assay, Ratio, Phase 5 (AID 2283599)
How it was run: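 HCT-116 p53-bla cells (4000/well) plated 5 h, dosed with compound (217-fold DMSO dilution) for 16 h at 37 C; CCF4-AM substrate 2 h at room temperature. Activity is the 460/530 nm emission ratio (405 nm excitation), fitted in gain-of-signal direction versus DMSO.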

[9] = TOX21_p53_BLA_p5_viability: Viability Assessment in the Tox21 HCT-116 p53 Agonism Beta-lactamase Assay, Phase 5 (AID 2283600)
How it was run: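 Cells were plated at 4000/well, rested 5 h at 37C, then given compounds in DMSO (217-fold dilution) for 16 h at 37C, 5% CO2. Following the CCF4-AM beta-lactamase read, CellTiter-Glo was added and luminescence was read after 30 min at room temperature.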

[10] = molecular target: Cellular tumor antigen p53 (Homo sapiens) (UniProt P04637); test: TOX21_p53_BLA_p4_ratio: Tox21 HCT-116 p53 Agonism Beta-lactamase Assay, Ratio, Phase 4 (AID 2283601)
How it was run: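 HCT-116 p53 beta-lactamase reporter cells (4000/well) preincubated 5 h, then compound (217-fold dilution of DMSO stock) for 16 h at 37C. CCF4-AM substrate added 2 h at room temperature; 460/530 nm emission ratio fitted upward versus DMSO.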

[11] = Tanguay_ZF_120hpf_MORT_legacy: (Legacy) Oregon State University Tanguay Lab 120 Hour Post-fertilization zebrafish Assay for Mortality (AID 2283633)
How it was run: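 Dechorionated Tropical 5D wild-type zebrafish embryos, one per well from 6 hpf, were statically exposed at 28C in the dark until 120 hpf (0.64% DMSO final). Mortality was scored as present/absent by brightfield microscopy, fitted positively versus DMSO.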

[12] = Tanguay_ZF_120hpf_YSE_legacy: (Legacy) Oregon State University Tanguay Lab 120 Hour Post-fertilization zebrafish Assay for Yolk Sac Edema (AID 2283634);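 as to AC50: actives raise the incidence of yolk sac edema above the DMSO baseline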
How it was run: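 Tropical 5D wild-type embryos, dechorionated with pronase at 4 hpf, were exposed singly from 6 hpf to 120 hpf under static, sealed, dark conditions at 28C with 0.64% DMSO final. Yolk sac edema was scored present/absent by brightfield microscopy.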

[13] = Tanguay_ZF_120hpf_AXIS_legacy: (Legacy) Oregon State University Tanguay Lab 120 Hour Post-fertilization zebrafish Assay for Body Axis Malformation (AID 2283635);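 as to AC50: potency for an increased fraction of larvae scored with body axis malformation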
How it was run: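 Tropical 5D wild-type zebrafish embryos, dechorionated with pronase at 4 hpf, were placed singly in wells at 6 hpf and exposed statically to test chemical (0.64% DMSO final) at 28C until 120 hpf, then scored by brightfield for body axis defects.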

[14] = Tanguay_ZF_120hpf_EYE_legacy: (Legacy) Oregon State University Tanguay Lab 120 Hour Post-fertilization zebrafish Assay for Eye Malformation (AID 2283636);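 also: binary presence or absence of eye malformation scored by brightfield in 120 hpf larvae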
How it was run: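 Dechorionated Tropical 5D zebrafish embryos, one per well from 6 hpf, static exposure to 120 hpf at 28C, 0.64% DMSO. Eye malformation scored present/absent by brightfield; dead embryos not scored.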

[15] = Tanguay_ZF_120hpf_SNOU_legacy: (Legacy) Oregon State University Tanguay Lab 120 Hour Post-fertilization zebrafish Assay for Snout Malformation (AID 2283637)
How it was run: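 Dechorionated tropical 5D wild-type zebrafish embryos exposed statically from 6 to 120 hpf at 28C, one per well, in 0.64% DMSO. Snout malformation scored as present/absent by brightfield at 120 hpf; dead embryos not scored.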

[16] = Tanguay_ZF_120hpf_JAW_legacy: (Legacy) Oregon State University Tanguay Lab 120 Hour Post-fertilization zebrafish Assay for Jaw Malformation (AID 2283638);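 as to AC50: active means more embryos with jaw malformation than DMSO controls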
How it was run: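 Tropical 5D wild-type embryos, dechorionated with pronase at 4 hpf, were placed singly per well at 6 hpf and statically exposed at 28C until 120 hpf (0.64% DMSO final). Jaw malformation scored as present/absent by brightfield microscopy at 120 hpf, analyzed relative to DMSO.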

[17] = Tanguay_ZF_120hpf_OTIC_legacy: (Legacy) Oregon State University Tanguay Lab 120 Hour Post-fertilization zebrafish Assay for Otic Vesicle Malformation (AID 2283639)
How it was run: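 Tropical 5D wild-type zebrafish embryos were exposed statically in sealed, foil-covered plates at 28C until 120 hpf, with 0.64% (vol/vol) DMSO final. Otic vesicle malformation was scored present/absent by brightfield microscopy, with DMSO as baseline.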

[18] = Tanguay_ZF_120hpf_PE_legacy: (Legacy) Oregon State University Tanguay Lab 120 Hour Post-fertilization zebrafish Assay for Pericardial Edema (AID 2283640);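 as to AC50: potency for increased incidence of pericardial edema versus DMSO baseline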
How it was run: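 Tropical 5D wild-type zebrafish embryos were exposed statically to 120 hpf at 28C, sealed and foil-covered, in 0.64% DMSO final. Pericardial edema was scored present/absent by brightfield microscopy; dead embryos were not scored.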

[19] = Tanguay_ZF_120hpf_BRAI_legacy: (Legacy) Oregon State University Tanguay Lab 120 Hour Post-fertilization zebrafish Assay for Brain Malformation (AID 2283641)
How it was run: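 Tropical 5D wild-type zebrafish embryos were exposed statically in sealed, foil-covered plates at 28C until 120 hpf, with 0.64% (vol/vol) final DMSO. Brain malformation was scored present/absent by brightfield microscopy, relative to DMSO baseline.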

[20] = Tanguay_ZF_120hpf_SOMI_legacy: (Legacy) Oregon State University Tanguay Lab 120 Hour Post-fertilization zebrafish Assay for Somite Malformation (AID 2283647)
How it was run: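 Tropical 5D wild-type zebrafish embryos, dechorionated with pronase at 4 hpf, were placed singly at 6 hpf and statically exposed until 120 hpf at 28C in 0.64% DMSO. Somite malformation was scored present/absent by brightfield microscopy versus DMSO.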

Measured: AC50

O=P(Oc1ccccc1)(Oc1ccccc1)Oc1ccccc1
active: [1] 72.7 µM
inactive: all other assays above

CCC(C)(C)c1ccc(O)cc1
active: [12] 51.1 µM | [13] 19 µM | [14] 22.3 µM | [15] 52.7 µM | [16] 14.7 µM | [17] 48.4 µM | [18] 44.5 µM | [19] 48.1 µM | [20] 36.6 µM
not listed: [3]
inactive: all other assays above

c1cc2c3c(cccc3c1)CC2
not listed: [2] | [4] | [5]
inactive: all other assays above

CC(Cl)(Cl)C(=O)O
inactive: [1] | [11] | [12] | [13] | [14] | [15] | [16] | [18] | [19] | [20]

O=S1(=O)OCC2C(CO1)C1(Cl)C(Cl)=C(Cl)C2(Cl)C1(Cl)Cl (centres undefined)
inactive: [2] | [3] | [4] | [5] | [6] | [7] | [8] | [9] | [10]

N#Cc1cc([N+](=O)[O-])ccc1N
inactive: [2]

Nc1ccc(Sc2ccc(N)cc2)cc1
inactive: [2]

O=[N+]([O-])c1cc(Cl)ccc1Cl
inactive: [2]

COP(=O)(CCC(=O)NCO)OC
inactive: [2]

COCCOCCO
inactive: [1] | [11] | [12] | [13] | [14] | [15] | [16] | [17] | [18] | [19] | [20]

Oc1ccc(I)cc1
inactive: [2]

CCOP(=S)(OCC)SCS(=O)(=O)CC
inactive: [2]

Cc1cccc(N)c1
not listed: [2] | [3] | [17]
inactive: all other assays above

CC(C)CBr
inactive: [2]

O=C(O)CF
inactive: [2]

CCOP(=O)(O)C(N)=O
inactive: [2]

CC(Cc1ccc(OCC(=O)O)cc1)NCC(O)c1csc(C(F)(F)F)n1 (centres undefined)
not listed: [2] | [3] | [5] | [7] | [9]
inactive: all other assays above

Nc1cc2c3c(c1)C(c1ccccc1)=N[C@@H](NC(=O)c1cccnc1)C(=O)N3CC2
inactive: [1] | [11] | [12] | [15] | [16] | [18] | [20]

O=P1(N(CCCl)CCCl)NCCCO1 (centres undefined)
not listed: [2] | [3] | [5] | [7] | [9]
inactive: all other assays above

Cc1cc(C)c(C(=O)P(=O)(c2ccccc2)c2ccccc2)c(C)c1
inactive: [2]

Cc1ccc(N)cc1N
inactive: [1] | [4] | [5] | [6] | [8] | [9] | [10] | [11] | [13] | [14] | [15] | [17] | [18] | [19] | [20]
active: [10] 14.7 µM

ClC(Cl)(Cl)c1ccccc1
not listed: [2] | [3] | [4] | [5] | [15] | [18] | [19]
inactive: all other assays above

CCOC(=O)c1ccccc1N
inactive: [2]

Clc1ccc(Oc2ccccc2)cc1
inactive: [2]

N#Cc1ccc(O)cc1
inactive: [2]

CCOC(=O)c1ccccc1C(=O)OCC
not listed: [2] | [3] | [9] | [17]
inactive: all other assays above

Cn1[nH]nnc1=S
inactive: [2]

CC(O)C#N (centres undefined)
inactive: [2]

CC(C)(C)c1ccccc1OP(=O)(Oc1ccccc1)Oc1ccccc1
inactive: [2]

CCCCC(CC)COP(=O)(Oc1ccccc1)Oc1ccccc1 (centres undefined)
inactive: [2]

N#C/C=C/c1ccccc1
inactive: [2]

N#Cc1c(-c2ccc(Cl)cc2)[nH]c(C(F)(F)F)c1Br
inactive: [2]

CCOP(=S)(OCC)SCSc1ccc(Cl)cc1
inactive: [2]

CC(Cl)CN(C)C (centres undefined)
inactive: [2]

Nc1ccc([N+](=O)[O-])cc1Cl
inactive: [2]

NNC(N)=S
inactive: [2] | [4] | [5] | [6] | [7] | [8] | [10]
